Our source for the outcome values is PubChem BioAssay AID687038 (Broad Institute, 2013).

Each structure is given as a SMILES string. Active and inactive are the calls of the source.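 Rule for the calls: active = curve showing a falling signal whose half-maximal concentration is at most twice the top valid dose; inconclusive = flat curve with a moderate drop, or an unreliable fit; inactive = the rest.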

This experiment can be described thus: endogenous miR-21 quantity in Huh7 cells – cell-based, RT-qPCR, dry powder, selectivity assay for miR-122 inhibitor project, dose response (AID 687038). As to conditions: Huh7 miR-21 levels, qRT-PCR, 48 h; series mostly up to 35 µM. In general terms: Real-time PCR tracks product formation cycle by cycle.
For the compound `C[C@@H]1CN([C@H](C)CO)S(=O)(=O)c2ccc(C#Cc3ccncc3)cc2O[C@H]1CN(C)C(=O)C1CCOCC1`, the compound was classed as inactive.
Then `CN1C(=O)c2cc(NC(=O)c3cccc(F)c3)ccc2OC[C@@H]2O[C@H](CC(=O)O)CC[C@@H]21`, with “inactive”; and `O=C(c1ccc(CN2CCOCC2)cc1)N1CCc2ccccc21`, with “inactive”.
The value for `O=C(c1ccc(CNc2c(NC3CCCCC3)c(=O)c2=O)cc1)N1CCc2ccccc21` was “inactive”.
For `CCCC#Cc1ccc2c(c1)O[C@H](CN(C)C(=O)COC)[C@H](C)CN([C@@H](C)CO)S2(=O)=O`, the outcome was inactive.
The value for `CN1C(=O)c2cc(NC(=O)c3cccc(F)c3)ccc2OC[C@H]2O[C@H](CC(=O)O)CC[C@@H]21` was “inactive”; that for `COCC(=O)N(C)C[C@H]1Oc2cc(C#Cc3cccnc3)ccc2S(=O)(=O)N([C@H](C)CO)C[C@H]1C` was “inactive”.
Then `O=C(NCCC1=CCCCC1)c1ccc2c(c1)sc1nc(-c3ccccc3)cn12`, with “inactive”.
Regarding `C[C@@H]1CN([C@@H](C)CO)S(=O)(=O)c2ccc(C#Cc3ccncc3)cc2O[C@@H]1CN(C)C(=O)C1CCOCC1`, the compound was classed as inactive.
Then `COCC(=O)N(C)C[C@@H]1Oc2ncc(-c3ccc(C#N)cc3)cc2C(=O)N([C@@H](C)CO)C[C@@H]1C`, with “inactive”; and `C[C@H]1CN([C@@H](C)CO)C(=O)c2cc(C#Cc3ccccc3F)cnc2O[C@@H]1CN(C)C(=O)C1CCCCC1`, with “inactive”.
The value for `CCn1cc(C(=O)O)c(=O)c2cc(F)c(N3CCNCC3)nc21` was “inactive”; that for `CO[C@@H]1CN(C)C(=O)c2cc(NC(=O)c3cccc(Oc4ccccc4)c3)ccc2OC[C@H](C)NC[C@@H]1C` was “inactive”.
